Source: PubChem BioAssay (National Center for Advancing Translational Sciences (NCATS))
D3 ag = qHTS of D3 Dopamine Receptor Agonist: qHTS. max activation, %. hit rate 0.58% among 410,000. D3R DiscoveRx beta-arrestin cells, luminescence, 90 min. D(3) dopamine receptor (Homo sapiens), P35462; in the data active means max activation above about 30%; further: 0% is about no effect
Target sequence (P35462 whole entry, looked up): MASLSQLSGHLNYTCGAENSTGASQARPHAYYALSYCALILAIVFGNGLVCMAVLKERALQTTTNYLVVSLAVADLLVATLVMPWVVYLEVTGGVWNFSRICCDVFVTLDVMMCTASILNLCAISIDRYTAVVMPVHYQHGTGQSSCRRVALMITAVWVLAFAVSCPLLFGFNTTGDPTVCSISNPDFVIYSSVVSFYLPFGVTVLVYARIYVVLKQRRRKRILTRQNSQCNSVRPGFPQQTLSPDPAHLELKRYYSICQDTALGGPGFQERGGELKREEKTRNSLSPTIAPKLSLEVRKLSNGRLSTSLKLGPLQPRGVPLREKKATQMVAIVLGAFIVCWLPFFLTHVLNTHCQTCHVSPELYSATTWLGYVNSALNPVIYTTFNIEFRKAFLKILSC
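Agonist mode: compounds and dopamine controls were applied to plated cells for 90 min at 37 degrees C after an overnight attachment at 1500 cells/well. Luminescent read-out followed 30 - 60 minutes at room temperature with DiscoveRx detection reagent.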
DRD3 antagonist = qHTS of D3 Dopamine Receptor Antagonist: qHTS; hit rate 2.5% among 360,000; max response, negative = inhibition, %; D3R cells, DiscoveRx beta-arrestin luminescence, antagonist mode; active compounds read low; AID 652054, 2013; D(3) dopamine receptor (Homo sapiens), P35462; in the data active means max response below about -50%; inconclusive means no clear call, values can overlap the other calls; further: on the % scale 0 is the no-effect control and ±100 the full control effect
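Cells plated overnight at 1500 cells/well, then exposed to library compounds with dopamine controls for 90 minutes at 37 degrees C. DiscoveRx reagent added for 30–60 minutes at room temperature; luminescence read, quantitative HTS format.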
D1 potentiator = Potentiators of Human D1 Dopamine Receptor: qHTS | D(1A) dopamine receptor (Homo sapiens), P21728 | HEK293 TREx D1 cells, calcium flux, dopamine EC20 potentiation | potentiation, % at 10 µM | hit rate 0.036% among 360,000; in the data active means potentiation above about 30%; further: 0% is about no effect
D1 antag = Antagonist of Human D 1 Dopamine Receptor: qHTS | D(1A) dopamine receptor (Homo sapiens), P21728 | activity change, negative = inhibition, % at 10 µM | hit rate 3.2% among 360,000 | HEK293 TREx D1 cells, calcium flux, dopamine EC80; active compounds read low; in the data active means activity change below about -30%; further: on the % scale 0 is the no-effect control and ±100 the full control effect
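Tetracycline-induced HEK293 Trex D1 cells, force-coupled to calcium, dye-loaded; compounds added and read 180 s, then EC80 dopamine added and calcium flux tracked kinetically another 180 s.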
D1 agonist = Allosteric Agonists of the Human D1 Dopamine Receptor: qHTS; D(1A) dopamine receptor (Homo sapiens), P21728; HEK293 T-REx D1 cells, calcium flux, agonist mode; activation, % at 2 µM; hit rate 1% among 360,000; AID 504660, 2011; in the data active means activation above about 30%; further: 0% is about no effect
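Inducible HEK293 T-REx D1 cells, force-coupled to calcium signalling, were plated at 4000 cells/well with tetracycline and held overnight at 30 C. After no-wash calcium dye loading, compound-evoked calcium rise over 180 s flagged agonists.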
* marks the source's active call; other numbers are inactive results; ? = inconclusive; nt = no result given; ! = repeats disagree. Shown are actives, neighbours in structure and some others; about 6% of the full set was active somewhere.

SMILES	D3 ag	DRD3 antagonist	D1 potentiator	D1 antag	D1 agonist
CCn1c(CN2CCC(C)CC2)nc2cc(NC(=O)c3cccc([N+](=O)[O-])c3)ccc21	-19	nt	-2	-11	-3
COc1ccc(CN2CCc3ccc(NC(=O)CCc4ccccc4OC)cc3C2)c(O)c1	-15	-15	-20	-83*	2
O=C(COc1ccc(Cl)cc1)NCCc1csc(-c2ccc(C(F)(F)F)cc2)n1	9	nt	-3	-36*	10
COCCn1c(=S)[nH]c2cc(C(=O)NCCCN3CCOCC3)ccc2c1=O	-4	-14	-3	5	1
O=C(Nc1cc(S(=O)(=O)N2CCCCC2)ccc1Cl)c1ccc(F)cc1	2	2	-4	-6	0
Cc1cc(=O)oc2cc(OCC(O)CN3CCN(c4ccc(F)cc4)CC3)ccc12 (configuration not stated)	3	?	-6	-2	3
O=[N+]([O-])c1ccc(Nc2ccccc2)nc1	-5	-13	-3	-17	1
CCCCN(C)CCCNC(=O)Cn1ncc2c3ccccc3n(Cc3cc(C)ccc3C)c2c1=O	-17	nt	-1	0	96*
O=C(NCCCc1nc2ccccc2n1Cc1cccc(Cl)c1)c1ccco1	-17	nt	-1	17	2
O=C(COC(=O)COc1ccc(Cl)cc1Br)NCc1cccs1	-4	11	-9	-32*	0
CC(=O)c1cccc(NC(=O)CCCN2C(=O)COc3ccc(C)cc32)c1	0	nt	-1	-3	-4
Cc1ccc2c(C(=O)CN3CCSCC3)c(C)[nH]c2c1	-5	-9	0	-44*	2
CCc1nnc(SC(CC)C(=O)NCCOC)c2cc3occc3n12 (configuration not stated)	-2	nt	-1	-13	1
O=C(Cc1ccccc1F)Nc1ccccc1N1CCCC1	-3	0	1	11	0
Clc1cccc(N2CCN(Cc3nnc(-c4ccccc4)o3)CC2)c1	24	?	-3	-16	4
Cc1ccc(C(=O)OCCN2CCN(c3ncc(C(F)(F)F)cc3Cl)CC2)cc1	-16	-83*	-5	-2	4
CC1(C(=O)Nc2cccc(Oc3ccccc3)c2)CCN1Cc1ccccc1OC(F)F (configuration not stated)	5	40	nt	nt	nt
COc1ccc(N2CCN(C(=O)C3CCCN(S(=O)(=O)c4ccc5c(c4)oc(=O)n5C)C3)CC2)cc1 (configuration not stated)	3	14	-4	-45*!	3
O=C(C1CCCCC1)N1CCCn2c1nc1ccccc12	0	8	-1	-45*	7
COc1ccc(NC(=O)c2ccc(-c3ccc(-c4noc(C)n4)cc3C)cc2)cc1N1CCN(C)CC1	-22	-15	-5	-57*	14
CCOc1ccc(C(=O)NCCc2sc3nc(-c4ccc(Cl)cc4)nn3c2C)cc1OCC	7	nt	0	nt	2
O=C(OCCN=C1NS(=O)(=O)c2ccccc21)c1cccs1	-7	-8	-2	25	6
CC(=O)Nc1ccc(S(=O)(=O)N2CCC(C(=O)c3ccc(Cl)cc3)CC2)cc1	-5	0	-9	-44*	7
NC(=O)c1ccc(F)cc1	17	9	-4	4	4
CCCCN1C2CCCC1CC(NC(=O)C1CCCCC1)C2 (configuration not stated)	-6	4	-3	-55*	1
SMILES	D3 ag	DRD3 antagonist	D1 potentiator	D1 antag	D1 agonist
CCNC(=S)NNC(=O)c1cc(CC(C)C)nc2ccccc12	-1	-21	-1	-46*	2
CCOC(=O)Cn1c(=O)oc2cc(S(=O)(=O)Nc3ccc(F)cc3)ccc21	0	-9	0	-66*	77*
C=CC#CC1(O)CC(C)N(C)CC1C (configuration not stated)	6	-66*	-1	-5	1
Cc1cc(C)cc(Nc2c3c(nc4ncnn24)CCC3)c1	3	13	-2	3	0
CSc1cccc(NC(=S)N(CCCN2CCCC2)Cc2cccs2)c1	-20	-64*	-7	-8	11
O=C(COC(=O)COc1ccccc1[N+](=O)[O-])Nc1ccccc1Br	-4	13	4	-43*	5
CC(C)Oc1ccc(C(CCNCc2ccc(O)cc2)c2ccccc2)cc1 (configuration not stated)	-1	-7	-6	7	39*
O=C(Nc1ccc(Nc2ccccc2)cc1)N1CCOCC1	-4	9	-2	-20	3
CCOC(=O)C(Cc1cc(C(C)=O)ccc1OC(C)C)C(=O)OCC	2	9	-2	-34*	-1
CSc1nc2n(n1)C(c1cc(Br)ccc1F)C(C(=O)N(C)C)=C(C)N2 (configuration not stated)	2	-70*	-4	-2	1
COc1ccc(Cl)cc1NC(=O)CSc1nccn1Cc1ccco1	-18	nt	1	-15	0
Cc1ccc2nc(N3CCN(Cc4nnnn4Cc4ccccc4)CC3)c(C#N)cc2c1	0	-74*	11	-14	5
COc1ccc(-c2csc(NC(=O)c3cccc(S(=O)(=O)N4CCN(C)CC4)c3)n2)cc1	-2	-51*	-9	-48*	19
O=C(Nc1nnc(SCC(=O)N2CCOCC2)s1)C1CC(=O)N(c2ccc(F)cc2)C1 (configuration not stated)	-1	3	-4	-47*	0
CC(=O)c1cccc(NC(=O)CN2C(=O)c3ccccc3Sc3ncccc32)c1	8	nt	-4	-8	0
CCC(c1nnnn1C1CCCC1)N1CCN(Cc2ccccc2)CC1 (configuration not stated)	-25	-65*	4	-10	0
COC(=O)C1=C(C(=O)OC)[C@]2([C@@H]3CC=CCN[C@@H](Cc4ccccc4)C(=O)N3Cc3ccccc3)C=C[C@H]1O2	7	-5	nt	nt	nt
CN(/N=C/c1ccc(Br)o1)C1=NS(=O)(=O)c2ccccc21	3	6	3	-4	-3
c1ccc(C(c2ccccc2)N2CCN(Cc3nc(-c4cnccn4)no3)CC2)cc1	-2	8	4	-16	2
O=C1CCNc2ccc(-c3ccccc3)cc21	-2	1	-8	-13	68*
CN(C)c1ccc(Nc2ccc([N+](=O)[O-])cn2)cc1	-9	-60*	2	9	4
Cc1ccc(Cl)cc1NC(=O)COC(=O)c1ccccc1O	-8	-13	7	0	2
COc1cccc2c(=O)cn[nH]c12	-2	1	-7	-52*	1
